Compound activity from PubChem BioAssay.
Sampled rows, rich in hits. Any-hit rate of the full collection: about 2.5%.
Cruzain noTriton: qHTS Assay for Promiscuous and Specific Inhibitors of Cruzain (without detergent); Cruzipain (Trypanosoma cruzi), P25779; purified cruzain, Z-FR-AMC fluorescence, no detergent; Potency, µM, inactives show max response, negative = inhibition, actives largely listed as inhibitors; actives 2.3% (n = 200,000); AID 1476, 2009;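 note: plate controls were enzyme without inhibitor for no effect and buffer without enzyme for full effect; nearly all actives have a fitted effect of over 40% in size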
Target sequence (P25779 123-467 limits assumed): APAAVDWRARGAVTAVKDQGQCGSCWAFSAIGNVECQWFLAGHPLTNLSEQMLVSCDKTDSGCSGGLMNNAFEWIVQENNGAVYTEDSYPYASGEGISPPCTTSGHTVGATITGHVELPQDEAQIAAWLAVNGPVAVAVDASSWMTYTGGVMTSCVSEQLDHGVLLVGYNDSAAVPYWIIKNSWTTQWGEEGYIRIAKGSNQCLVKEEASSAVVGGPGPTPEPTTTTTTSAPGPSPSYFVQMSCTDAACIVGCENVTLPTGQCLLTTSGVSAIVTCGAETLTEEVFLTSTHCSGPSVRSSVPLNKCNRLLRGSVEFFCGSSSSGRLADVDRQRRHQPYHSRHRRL
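Detergent-free condition (0.00005% Triton X-100) in acetate buffer pH 5.5 with DTT. 1.5 nM enzyme and compound were pre-mixed 15 min, then 2 uM Z-FR-AMC substrate added; reaction progress from fluorescence change between first and third reads (60 s).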
Cruzain inh Det: qHTS Assay for Promiscuous and Specific Inhibitors of Cruzain (with detergent); Cruzipain (Trypanosoma cruzi), P25779; purified cruzain, Z-FR-AMC fluorescence, 0.01% Triton; Potency, µM, for inactives: max response, negative = inhibition, usual class: inhibitors; actives 0.43% (n = 200,000); AID 1478, 2009;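 note: plate controls were neutral wells for no effect and buffer without enzyme for full effect; nearly all actives have a fitted effect of over 40% in size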
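Detergent-containing run (0.01% Triton X-100) in acetate buffer pH 5.5 with 5 mM DTT: enzyme at 1.5 nM final, 15 min compound preincubation at room temperature, then 2 uM Z-FR-AMC substrate. Activity taken as 60 s fluorescence increase at 360/450 nm.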
* = called active by the depositor; ? = inconclusive; ! = not active in a repeat. Calls come from the whole dose curve; as a rule, active = well fitted curve in the direction sought with a large enough effect; inconclusive = small, poorly fitted or top-dose-only effect, or another doubt; inactive = no such curve, though single readings can be large; an effect the other way counts as inactive or inconclusive. Potency is the fitted concentration of half-maximal effect.

SMILES | Cruzain noTriton | Cruzain inh Det
O=C(NCCCN1CCN(c2cccc(Cl)c2)CC1)Nc1ccccc1C(F)(F)F | 14.6% | 0.4%
C=CCCC(=O)Nc1nc(C)c(-c2csc(Nc3ccccc3OC)n2)s1 | ? | -9.2%
Cc1ccc2cc(CN(Cc3cccs3)Cc3nnnn3C(C)(C)C)c3nnnn3c2c1 | -5.2% | -3.4%
Cc1ccc(NC(=O)C2CCCN(S(=O)(=O)c3ccc4c(c3)CCCC(=O)N4)C2)cc1Cl (centres undefined) | 23.4% | -8.7%
Cc1cc(C)nc(NC(=NCCc2c[nH]c3ccccc23)NC(=O)Nc2ccc(Cl)cc2)n1 | 25.1µM* | -0.8%
CCNc1ncc2nc(-c3cccc(C#N)c3)c(=O)n(CCC#N)c2n1 | 14.2% | -2.5%
O=C(Nc1ccccc1)c1cc2c(-c3ccccc3)nn(-c3ccccc3)c2s1 | ? | -1.2%
Cc1cc(C)c2c(c1)NC(c1cc3c(cc1Br)OCO3)C1CC=CC21 (centres undefined) | 20µM* | -2.5%
CC1=CN2C(=N)/C(=C/c3ccc(C)o3)C(=O)N=C2S1 | -10.9% | -9.2%
Cc1ccc(-c2c(CN3CCN(c4cccc(C(F)(F)F)c4)CC3)csc2C)cc1 | -5.9% | -6.9%
CC(Sc1nnc(NC(=O)c2cc3ccccc3oc2=O)s1)c1ccccc1 (centres undefined) | 12.6µM* | 6.4%
CC1=Nc2cc(C(=O)NCc3ccco3)ccc2Sc2ccc(C)cc21 | -8.0% | -9.7%
Cc1ccc(S(=O)(=O)Nc2ccc(-c3ccc(N4CCCCCC4)nn3)cc2)cc1C | 17.6% | 1.0%
O=C(NN1CCOCC1)c1cc(-c2cccs2)nc2ccccc12 | 9.7% | -9.5%
CC(=O)Nc1nnc(SCC(=O)c2ccc3c(c2)Cc2ccccc2-3)s1 | 11.7% | -0.1%
C=CCn1c(O)c(N=NC(=O)OC(C)(C)C)c2ccccc21 | 3.2% | -3.4%
Oc1c(I)cc(Cl)c2cccnc12 | 12.6µM*! | 1.9%
Cc1sc(NC(=O)c2cc(-c3ccc(Cl)cc3)nc3ccccc23)c(C(N)=O)c1C | 12.6µM* | -3.9%
Cc1ccc(F)cc1NCC(=O)Nc1ccc(Br)cc1 | -6.4% | -7.2%
O=C(c1cccs1)N1CCCc2cc(NS(=O)(=O)c3ccc(F)cc3)ccc21 | 7.8% | -3.9%
O=C(CO/N=C/c1cccc([N+](=O)[O-])c1)NC1CCCCCC1 | 4.4% | -0.7%
N#Cc1c(-c2ccccc2)cc(-c2ccccc2)nc1SCC(O)CS(=O)(=O)Cc1ccc(Cl)cc1 (centres undefined) | 7.94µM* | -5.5%
O=C(Oc1ccc([N+](=O)[O-])cc1)c1cccnc1 | 9.1% | -3.7%
COc1ccc(C2=NN(c3nc(-c4ccccc4)c(CC(=O)O)s3)C(c3ccco3)C2)cc1 (centres undefined) | 12.6µM* | 15.8µM*
Cc1cccc(CSc2nc3ccncc3n2CC(=O)Nc2ccc(C)c(C)c2)c1 | 4.7% | -3.4%
SMILES | Cruzain noTriton | Cruzain inh Det
CCOC(=O)C1=C(CSc2nc(-c3ccccc3)ccc2C#N)OC(N)=C(C#N)C1c1cccnc1 (centres undefined) | ? | -5.2%
CN(C)c1ccc(NS(=O)(=O)c2cc(Cl)ccc2Cl)cc1 | -10.9% | -8.9%
O=C(c1cc2sccc2n1Cc1ccccc1)N1CCCc2ccccc21 | 20µM* | -3.3%
O=C(Cc1ccsc1)NCC(c1ccco1)N1CCCCC1 (centres undefined) | 8.8% | 1.2%
Cc1ccc(-c2nn(-c3ccc(F)cc3F)c3c2cnc2ccc(F)cc23)cc1 | -6.6% | -0.5%
c1coc(C2Nc3cccc4cccc(c34)N2)c1 | 7.94µM* | -10.6%
Cc1ccc(CN2C(=O)C3(c4ccccc42)N(c2cccc(C(F)(F)F)c2)C(=O)CS3(=O)=O)cc1 (centres undefined) | 12.6µM* | -8.9%
CCOC(=O)c1cccc(NC(=O)c2cc(CN3CCOCC3)on2)c1 | -5.9% | 1.9%
CN1CCN(C2=C(Cl)C(=O)N(c3ccc(Cl)c(Cl)c3)C2=O)CC1 | 2.51µM* | 2.82µM*
Cc1ccc(N(Cc2cccs2)C(=O)C(C)Oc2ccc(Cl)c(C)c2)cc1 (centres undefined) | -15.0% | -10.5%
O=S(=O)(c1ccc(Cl)cc1)c1nc(-c2ccccc2)oc1N1CCN(c2ccccc2)CC1 | -2.0% | -1.8%
CSCC[C@H](C=O)NC(=O)[C@H](CC(C)C)NC(=O)[C@H](CC(C)C)NC(C)=O | 0.0025µM* | 0.0028µM*
COc1ccc(Cl)cc1Nc1nc(-c2sc(NC(=O)C(C)(C)C)nc2C)cs1 | -24.4% | 1.9%
CC(=O)c1ccc(NC(=O)c2cc3c([nH]c2=O)CC(c2ccccc2)CC3=O)cc1 (centres undefined) | 1.1% | -2.3%
Cc1ccccc1CNC(=O)C1CCN(S(=O)(=O)Cc2ccccc2)CC1 | -2.7% | -2.9%
C=CCn1c(C)cc(C(=O)CSc2nc3ccccc3[nH]2)c1C | -6.8% | 7.0%
O=C1/C(=C\c2ccccn2)SC(=S)N1Nc1ncc(C(F)(F)F)cc1Cl | 6.2% | 12.6µM*
COc1ccccc1N1CCNCC1 | 9.7% | 2.6%
Cc1ccccc1C(=O)NC(NC(=S)Nc1ccc(S(N)(=O)=O)cc1)C(Cl)(Cl)Cl (centres undefined) | -27.4% | 12.6µM*
CN(C)Cc1c(O)ccc2c3c(c(=O)oc12)CCCCC3 | ? | 22.4µM*
CCOC(=O)CC(=O)CSc1nnc2c(n1)[nH]c1ccccc12 | ? | -3.3%
COc1ccc(-c2nn(-c3ccccc3)cc2/C=C/C(=O)OCC(=O)Nc2cccc(C#N)c2)cc1 | 31.6µM* | -0.4%
C=C(C)[C@@H]1CCC2(C(=O)O)CC[C@]3(C)[C@H](CC[C@@H]4[C@@]5(C)CCC(=O)C(C)(C)[C@@H]5CC[C@]43C)[C@@H]12 (some centres undefined) | 5.01µM* | 2.2%
N#CC(C(=O)Nc1ccccc1)=C1Nc2ccccc2N1 | -8.0% | -3.8%
Cc1ccc(NC(=O)c2cccc(N3CCCS3(=O)=O)c2)cc1 | -5.5% | -1.3%
SMILES | Cruzain noTriton | Cruzain inh Det
O=C(Nc1ccc(F)cc1Cl)c1cnc(N2CCOCC2)c2ccccc12 | ? | -7.5%
O=C(CSc1nc(-c2ccc(F)cc2)cc(C(F)(F)F)n1)NCc1ccccc1 | -1.4% | -0.2%
COc1ccc(-c2[nH]n(-c3ccc([N+](=O)[O-])cc3)c(=O)c2C=NCc2ccncc2)cc1 | ? | -3.6%
Cn1cc(/C=C(\C#N)C(=O)Nc2ncc(Cc3ccc(Cl)cc3)s2)c2ccccc21 | 7.94µM* | -3.5%
CCn1c(C(=O)NCc2ccccc2C)cc2oc3ccccc3c21 | ? | -11.2%
COc1ccc(/C=N/NC(=O)c2cccc(NC(=O)c3ccc(Cl)cc3)c2)c(OC)c1 | ? | -7.0%
O=C(O)[C@@H]1[C@@H](C(=O)O)[C@@]23CCCC2=C2CC[C@@]3(C(=O)O)[C@@]3(C(=O)O)C[C@@]213 | 0.0% | 5.3%
COc1ccc(S(=O)(=O)N2CCCCC2)cc1NS(=O)(=O)c1cc(Cl)ccc1Cl | 20µM* | -5.5%
c1c[nH]c(CN2CCOCC2)n1 | 3.3% | -0.6%
O=C(CCNS(=O)(=O)c1ccc(Br)s1)Nc1ccc(Br)cc1 | -16.5% | -11.0%
Oc1ccc(C=Nc2ccc3ncccc3c2)c(O)c1 | 15.8µM* | -9.0%
C=C(C)[C@H]1CC[C@]2(CO)CC[C@]3(C)[C@@H](CC[C@H]4[C@@]5(C)CC[C@@H](O)C(C)(C)[C@@H]5CC[C@@]43C)[C@H]12 | -16.0% | -2.3%
O=C(CSc1nc2c([nH]c3ccccc32)c(=O)n1-c1ccccc1)c1ccc(Cl)cc1 | 0.7% | -0.3%
CCOc1ccc(CC(=O)Nc2cccc(-c3nc4cccnc4s3)c2C)cc1 | 11.9% | -4.6%
CCn1cc(/C=C2\SC(=O)N(CC(=O)Nc3ccc4c(c3)OCO4)C2=O)c2ccccc21 | 3.16µM* | 0.2%
